Screening results from PubChem.
HBB splice mod – qHTS Assay for Modulators of Hemoglobin Beta Chain Splicing; HBB splicing reporter cell assay, activation; EGFP reporter with mutant IVS2-654 intron; response scale: normalised to 500 nM splice-correcting PNA; Potency, µM (highest dose often 46.1 µM), without a hit: at the highest dose activation, hits mostly activators; actives 0.06% (n = 65,000); AID 925, 2007; also: potency is read from the fitted curve at half-maximal effect; 0% is about no effect
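Compounds were applied for 2 days to HeLa EGFP-654 cells, 500/well in Optimem with 2% FCS. The reporter's EGFP is disrupted by mis-splicing of beta-globin intron IVS2-654. Readout: summed well GFP fluorescence from 488 nm laser scanning; reference was 500 nM antisense […] 654 PNA.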
ERK AVP block – qHTS Assay for Inhibitors of the ERK Signaling Pathway using a Homogeneous Screening Assay | HEK293-V1b, vasopressin-stimulated pERK AlphaScreen | Potency, µM (series often up to 57.5 µM), for the others: at the highest dose activity, negative = inhibition, hits mostly inhibitors | actives 0.99% (n = 72,000); also: potency is read from the fitted curve at half-maximal effect; % is scaled to controls: 0 for no effect and ±100 for the full control effect; nearly all actives have a fitted effect of over 55% in size
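HEK293 cells stably expressing V1b receptor, seeded overnight in 1% FBS, were treated with compounds for 30 min at 37C, then stimulated 5 min with 25 nM vasopressin; phospho-ERK read by AlphaScreen SureFire after lysis.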
GFP derepression – qHTS Assay for Epigenetic Modulators. actives 0.09% (n = 68,000). Potency, µM (titrated, usually from 46.1 µM), without a hit: at the highest dose GFP derepression (activation). AID 597, 2007. mouse C127i GFP locus derepression, cytometry, 30 h; also: % of control where 0% means no effect
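Read-out is the number of GFP-positive cells, scored as fluorescent objects 20 to 120 um wide, reflecting derepression of a silenced CMV-GFP reporter in murine C127i cells after 30 h compound exposure at 37 C.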
UbGFP stabilizer – Ubiquitin-GFP Assay; Ubiquitin-GFP reporter cells, proteasome inhibition, GFP fluorescence; response scale: untreated = 0%, 10 µM MG-132 = 100%; Potency, µM (highest dose often 45.9 µM), inactives show at the top dose activation (GFP accumulation), most hits filed as activators; 67,000 tested, under 10 active; active = well fitted activation curve with a large enough effect, not every such curve was filed as active; inconclusive = small, poorly fitted or top-dose-only effect, or another doubt; inactive = no such curve, though single readings can be large or run the other way; also: potency is read from the fitted curve at half-maximal effect
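Reporter cells (U2OS, ubiquitin-G76V-GFP fusion) are plated overnight, then treated 4 hr at 37 °C with compound titrations from 46 uM down to 2.9 nM. Activity is scaled against untreated cells and 10 uM MG-132.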
HEK293 cAMP ctrl – qHTS Assay for Agonists of the Thyroid Stimulating Hormone Receptor: Activators of Intracellular cAMP Concentrations in Parental HEK 293; parental HEK293 CNG cAMP sensor, membrane potential fluorescence; Potency, µM (series often up to 57.1 µM), without a hit: top-dose activation, hits mostly activators; AID 938, 2007; actives 2.5% (n = 73,000); also: potency is read from the fitted curve at half-maximal effect; % of control where 0% means no effect; nearly all actives have a fitted effect of over 55% in size
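Counterscreen for endogenous-receptor signalling: CNG-channel HEK 293 cells report cAMP rise by membrane depolarization. After 60 min dye equilibration with 100 uM RO 20-1724, compounds incubated 30 min before bottom-read fluorescence at 590 nm.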
TSHR ag – qHTS Assay for Agonists of the Thyroid Stimulating Hormone Receptor; actives 0.48% (n = 73,000); AID 926, 2007; Thyrotropin receptor (Homo sapiens), P16473; HEK293-CNG-TSHR cells (CNG channel as cAMP sensor), membrane potential dye, cAMP; Potency, µM (doses to about 57.1 µM), without a hit: at the highest dose activation, hits mostly activators; active = well fitted activation curve with a large enough effect in the main read-out, with a control signal flat, not every such curve was filed as active; inconclusive = small, poorly fitted or top-dose-only effect, or a change in a side signal; inactive = no such curve, though single readings can be large or run the other way; % of control where 0% means no effect;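 also: the control signal comes from parental cells without the receptor; potency is read from the fitted curve at half-maximal effect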
Target sequence (P16473 whole entry, looked up): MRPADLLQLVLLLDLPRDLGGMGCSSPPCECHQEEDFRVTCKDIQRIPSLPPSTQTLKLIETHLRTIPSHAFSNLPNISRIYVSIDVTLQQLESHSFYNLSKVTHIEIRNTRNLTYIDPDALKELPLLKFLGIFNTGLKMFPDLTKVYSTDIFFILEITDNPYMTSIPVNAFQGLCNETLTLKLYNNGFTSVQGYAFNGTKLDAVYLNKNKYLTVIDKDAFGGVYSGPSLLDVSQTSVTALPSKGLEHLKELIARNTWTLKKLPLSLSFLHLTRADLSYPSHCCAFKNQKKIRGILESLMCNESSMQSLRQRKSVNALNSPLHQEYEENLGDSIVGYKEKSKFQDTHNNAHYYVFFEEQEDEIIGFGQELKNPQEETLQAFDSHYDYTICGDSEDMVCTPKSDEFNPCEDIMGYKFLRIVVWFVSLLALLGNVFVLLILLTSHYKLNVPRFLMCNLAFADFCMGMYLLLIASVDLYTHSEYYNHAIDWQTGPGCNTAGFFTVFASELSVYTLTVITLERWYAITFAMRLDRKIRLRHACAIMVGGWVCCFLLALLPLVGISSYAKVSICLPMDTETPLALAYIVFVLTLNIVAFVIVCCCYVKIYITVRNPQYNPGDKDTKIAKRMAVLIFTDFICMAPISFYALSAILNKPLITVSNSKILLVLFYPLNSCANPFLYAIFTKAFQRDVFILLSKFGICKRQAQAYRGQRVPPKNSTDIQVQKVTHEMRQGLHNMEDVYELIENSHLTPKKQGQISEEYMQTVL
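HEK 293 cells stably expressing TSHR and a cAMP-gated CNG channel; parental CNG-only cells as counterscreen. Cells preloaded 60 min with membrane potential dye plus 100 uM RO 20-1724, then compound 30 min; fluorescence read at 590 nm.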
Starred values were filed as active, the others as inactive; [ ] = remark or other dose. An excerpt weighted towards active compounds, which were near 3.8% of everything screened. Unless noted, calls follow the shape of the dose curve; as a rule, active = well fitted curve in the direction sought with a large enough effect; inconclusive = small, poorly fitted or top-dose-only effect, or another doubt; inactive = no such curve, though single readings can be large; an effect the other way counts as inactive or inconclusive.

CCOC(=O)Cn1c(-c2nonc2NC(=O)c2ccccc2F)nc2ccccc21 was read as HBB splice mod 5.5%, ERK AVP block 24.7%, GFP derepression 2.5%, UbGFP stabilizer -0.9%, HEK293 cAMP ctrl 11.3% and TSHR ag 1.3%.
Screening CN(Cc1ccco1)c1nc(-c2cccnc2)nc2ccccc12 returned HBB splice mod 0.0%, ERK AVP block inconclusive, GFP derepression -4.3%[9.22 µM], UbGFP stabilizer -4.9%, HEK293 cAMP ctrl 25.1µM* and TSHR ag inconclusive.
`Nc1nnc(SCC(=O)NCc2ccc3c(c2)OCO3)s1` gave HBB splice mod -0.7%, ERK AVP block -27.7%, GFP derepression -4.3%, UbGFP stabilizer -0.8%, HEK293 cAMP ctrl -5.8% and TSHR ag -7.9%.
Cc1nn(C)cc1CNC(=O)c1cnn2c(C(F)F)cc(C3CC3)nc12 was read as HBB splice mod -1.3%, ERK AVP block 7.94µM*, GFP derepression -3.2%, UbGFP stabilizer -0.9%, HEK293 cAMP ctrl 4.5% and TSHR ag 20.0%.
Screening O=C(Nc1ccc2oc(-c3ccccc3F)nc2c1)c1ccc2c(c1)OCCO2 returned HBB splice mod -0.5%, ERK AVP block 10µM*, GFP derepression -4.3%, UbGFP stabilizer -0.5%, HEK293 cAMP ctrl 18.3% and TSHR ag -0.3%[11.4 µM].
Screening O=C(Nc1ccccc1-c1nc2ccccc2o1)c1ccc2c(c1)OCCO2 returned HBB splice mod -1.4%, ERK AVP block 2.9%, GFP derepression 4.2%, UbGFP stabilizer -1.6%, HEK293 cAMP ctrl 6.1% and TSHR ag 1.5%.
`CN(Cc1ccco1)c1ncncc1-c1ccccc1C(F)(F)F` gave HBB splice mod 0.2%, ERK AVP block -0.6%, GFP derepression 2.9%[9.22 µM], UbGFP stabilizer 2.4%, HEK293 cAMP ctrl inconclusive and TSHR ag inconclusive.
`CCOC(=O)CSc1nnc2n1C(C)(C)Cc1ccccc1-2` gave HBB splice mod -1.5%, ERK AVP block -17.5%, GFP derepression -1.3%, UbGFP stabilizer 4.2%, HEK293 cAMP ctrl 19.8% and TSHR ag -3.2%.
For COc1ccc(OC)c([C@H]2Nc3ccccc3NC3=C2C(=O)CC(C)(C)C3)c1Br the results were GFP derepression -0.1%[9.22 µM], UbGFP stabilizer -3.9%, HEK293 cAMP ctrl -14.0% and TSHR ag -5.0%.
`CC(=O)OC1CC(O)C(C)(C)C2CC(OC(C)=O)[C@]3(C)C(CC[C@@]4(C)C(c5ccoc5)OC(=O)C5OC534)[C@]12C` (stereo not given in full) gave ERK AVP block -7.3%.
COC(=O)c1cccc(Nc2nc3ccccc3nc2C)c1 was read as HBB splice mod 0.7%, ERK AVP block 25.1µM*, GFP derepression 5.5%, UbGFP stabilizer 11.6%, HEK293 cAMP ctrl 31.6µM* and TSHR ag inconclusive.
COc1c(-c2ccccc2)oc2c(ccc3occc32)c1=O was read as ERK AVP block inconclusive, GFP derepression 4.7%[9.22 µM], UbGFP stabilizer -6.5%, HEK293 cAMP ctrl 39.8µM* and TSHR ag inconclusive.
`c1ccc(COn2c(-c3ccccc3)nc3c2CCc2nonc2-3)cc1` gave HBB splice mod -2.1%[0.369 µM], ERK AVP block -11.5%, GFP derepression 2.2%, UbGFP stabilizer -1.4%, HEK293 cAMP ctrl 25.1µM* and TSHR ag inconclusive.
For CCNc1nc(NC(C)C)nc(N(C#N)Cc2ccccc2)n1 the results were ERK AVP block inconclusive, GFP derepression 0.0%, UbGFP stabilizer -2.2%, HEK293 cAMP ctrl 18.8% and TSHR ag 24.4%.
`Nc1ncnc2c1ncn2[C@@H]1CCCO1` gave HBB splice mod 1.0%, ERK AVP block 39.2%, GFP derepression 0.5%, UbGFP stabilizer -1.6%, HEK293 cAMP ctrl 11.9% and TSHR ag -14.6%.
For COc1cccc(-c2nc(NC3CC3)c3ccccc3n2)c1 the results were HBB splice mod -1.9%, ERK AVP block 12.6µM*, GFP derepression -2.9%[9.22 µM], UbGFP stabilizer -4.2% and HEK293 cAMP ctrl 6.0%.
Screening CCOC(=O)c1c(C)noc1CP(=O)(c1ccccc1)c1ccccc1 returned HBB splice mod 0.4%[57.5 µM], ERK AVP block -29.2%, GFP derepression 0.0%, UbGFP stabilizer -3.0%, HEK293 cAMP ctrl 12.6µM* and TSHR ag inconclusive.
N#CCCn1c(=O)cnc2cnc(Oc3cccc(Cl)c3)nc21 was read as HBB splice mod 0.8%, ERK AVP block -23.8%, GFP derepression -2.7%[9.22 µM], UbGFP stabilizer -7.3%, HEK293 cAMP ctrl 10.8% and TSHR ag -13.2%.
`Cc1ccc(C(=O)C2CCN(CC(=O)Nc3ccc(N(C)C)cc3)CC2)cc1` gave ERK AVP block 15.8µM*, GFP derepression 0.0%, UbGFP stabilizer 6.1%, HEK293 cAMP ctrl -13.8% and TSHR ag -13.2%.
Screening COc1ccccc1N1CCN(C(c2ccc(Cl)cc2)c2nnnn2C(C)(C)C)CC1 (stereo not given) returned ERK AVP block -6.4%, GFP derepression -1.9%, UbGFP stabilizer -2.9%, HEK293 cAMP ctrl 2µM* and TSHR ag inconclusive.
Screening Cc1cccc(C)c1NC(=O)C(c1cccs1)N(Cc1ccco1)C(=O)Cn1nnc2ccccc21 (stereo not given) returned HBB splice mod -0.2%[57.5 µM], ERK AVP block -13.2%, GFP derepression 13.9%, UbGFP stabilizer -2.1%, HEK293 cAMP ctrl 15.8µM* and TSHR ag inconclusive.
For CCOC(=O)Cc1csc(NC(=O)CSc2ncnc3c2cnn3-c2ccc(OC)cc2)n1 the results were ERK AVP block 5.01µM*, GFP derepression 1.0%, UbGFP stabilizer -3.9%, HEK293 cAMP ctrl inconclusive and TSHR ag inconclusive.
For Cc1cc(NC(=O)c2ccccc2Oc2ccccc2)no1 the results were HBB splice mod -0.1%[57.5 µM], ERK AVP block 0.2%, GFP derepression 2.3%, UbGFP stabilizer -1.0%, HEK293 cAMP ctrl inconclusive and TSHR ag inconclusive.
`O=C(NCc1ccco1)C(c1ccccc1)N(CC1CCCO1)C(=O)Cn1nnc2ccccc21` (stereo not given) gave HBB splice mod 0.4%[57.5 µM], ERK AVP block -16.0%, GFP derepression -1.9%, UbGFP stabilizer 4.0%, HEK293 cAMP ctrl 4.0% and TSHR ag 0.5%.
Screening Cc1ccc(C)c(Cn2cnc3c(nnn3-c3ccc(F)cc3)c2=O)c1 returned HBB splice mod 5.3%, ERK AVP block -2.0%, GFP derepression 0.2%, UbGFP stabilizer 4.5%, HEK293 cAMP ctrl 1µM* and TSHR ag inconclusive.
CCc1cccc(NC(=O)CS(=O)Cc2nc(-c3ccc(C)cc3)oc2C)c1 (stereo not given) was read as HBB splice mod -1.3%, ERK AVP block 31.6µM*, GFP derepression 0.0%, UbGFP stabilizer 8.8% and HEK293 cAMP ctrl 15.5%.
